Measurements published in PubChem BioAssay (Tox21).
Results filed as inconclusive are left out. Unmarked numbers belong to inactive results. The source made the active and inactive calls. Calls come from the whole dose curve; as a rule, active = well fitted cell-killing curve with a large enough effect in the repeat runs; inconclusive = weak or mixed curves, or effect the other way; inactive = flat fitted curve, though single readings scatter.

Assay: cAMP Responsive Elements (CRE) small molecule antagonists, cell-based qHTS assay: qHTS cell viability counter screen (AID 2060913); note: nearly all actives have a fitted effect of over 40% in size
Details: CRE-bla HEK293T viability, CellTiter-Glo luminescence, 5 h; series mostly up to 92.4 µM; viability change, negative = cytotoxic: at the top concentration
Text: U.S. Tox21 Program National Center for Advancing Translational Sciences [NCATS] Division of Preclinical Innovation [DPI] U.S. Environmental Protection Agency [EPA] National Institutes of Environmental Health Sciences [NIEHS] National Toxicology Program [NTP] U.S. Food and Drug Administration [FDA] Tox21 Assay Overview: CREB (cyclic-AMP Responsive Element Binding Protein) is a cellular transcription factor. It binds to certain DNA sequences called cAMP Responsive Elements (CRE) and regulates the transcription of the genes. […] This cell line can be used to find agonists/antagonists of the cyclic AMP signaling pathway. The activation of the report gene under culture conditions can be detected by fluorescence intensity. This cell line has been used to screen the Tox21 10K compound library to identify agonists that induce oxidative stress. The cytotoxicity of the Tox21 compound library against the CRE-bla cell line was tested in parallel by measuring the cell viability using CellTiter-Glo assay (Promega, Madison, WI) in the same wells.
Tox21 Assay Protocol Summary: CRE-bla Hek 293T cells were suspended in assay medium (DMEM containing 10% dialyzed FBS, 0.1 mM NEAA, 1 mM sodium pyruvate and 25 mM HEPES) and dispensed at 2,000 cells/4 uL /well into 1536-well black wall/clear bottom plates using a Multidrop Combi (ThermoFisher Scientific, Waltham, MA) dispenser. After the assay plates were incubated at 37 C/5% CO2 for 18 hrs, 23 nL of compounds dissolved in DMSO, positive controls or DMSO only was transferred to the assay plate by a pintool workstation (Kalypsys, San Diego, CA), followed by addition of 1 uL of 1.25uM NKH477 (0.25 uM as final concentration) in assay medium using a Flying Reagent Dispenser (Aurora Discovery, San Diego, CA). The plates were incubated at 37 C and 5% CO2 for 3 hrs. Then 1 uL of LiveBLAzer B/G FRET substrate (Invitrogen, Carlsbad, CA) was added to each well using Bioraptr Flying Reagent Dispenser (FRD, Aurora Discovery, San Diego, CA). The plates were incubated at room temperature for 2 h, then fluorescence intensities were measured using an Envision plate reader (PerkinElmer, Shelton, CT) at Excitation 405nm, Emission 460nm and 530nm. The % activity was determined from the ratio of 460nm/530nm. For cell viability readout that measures cytotoxicity, 4 uL /well of CellTiter-Glo reagent was added into the assay plates using Bioraptr FRD. After 30 min incubation at room temperature, the luminescence intensity in the assay plates was measured using a ViewLux (PerkinElmer, Shelton, CT) plate reader.
% is set by controls: 0 for no effect and ±100 for the full control effect; potency is the fitted concentration of half-maximal effect.

| Structure (SMILES) | Potency | viability change, negative = cytotoxic |
| --- | --- | --- |
| N#CS | inactive |  |
| c1ccc(OP(Oc2ccccc2)Oc2ccccc2)cc1 | inactive |  |
| CCCCCON=O |  | 4.06% |
| CCOP(=S)(Oc1ccc([N+](=O)[O-])cc1)c1ccccc1 (stereo not given) |  | -12.3% |
| ClC1=C(Cl)[C@]2(Cl)[C@@H]3[C@@H](Cl)[C@@H](Cl)C[C@@H]3[C@@]1(Cl)C2(Cl)Cl |  | 14.3% |
| O=[N+]([O-])c1ccc(CCl)cc1 |  | -14.8% |
| CN1CC[C@]23c4c5ccc(O)c4O[C@H]2[C@@H](O)C=C[C@H]3[C@H]1C5 |  | 4.75% |
| CC(C)[N+](=O)[O-] |  | 8.99% |
| O=[N+]([O-])c1ccc2ccc3cccc4ccc1c2c34 |  | -9.72% |
| COc1ccc(C(CN(C)C)C2(O)CCCCC2)cc1 (stereo not given) | inactive |  |
| CCC(C)c1cc(C(C)(C)C)cc(-n2nc3ccccc3n2)c1O (stereo not given) |  | -12.2% [at 42.5 µM] |
| CCOCN(C(=O)CCl)c1c(C)cccc1CC | inactive |  |
| CN1[C@@H]2CC[C@H]1CC(O)C2 (stereo not given in full) |  | 3.25% |
| O=S(=O)(O)O | inactive |  |
| CCCCCCCCCCCCOS(=O)(=O)O | inactive |  |
| COc1cc(C[C@@H](C)N)c(OC)cc1Br |  | -4.6% |
| [N-]=[N+]=[N-] | inactive |  |
| [Cl-].[Cl-].[Cl-].[Yb+3] |  | -2.94% |
| C[N+]1(CCF)[C@@H]2CC[C@H]1CC(OC(=O)C(O)(c1ccccc1)c1ccccc1)C2 (stereo not given in full) |  | 1.88% [at 42.5 µM] |
| CCC1(CC)C(=O)NC(=O)NC1=O |  | -1.64% [at 42.5 µM] |

| Structure (SMILES) | Potency | viability change, negative = cytotoxic |
| --- | --- | --- |
| CCOP(=S)(OCC)SCS(=O)(=O)CC |  | -0.956% |
| C[C@@H]1CC[C@@]2(OC1)O[C@H]1[C@@H](O)[C@H]3[C@@H]4CC[C@H]5C[C@@H](O[C@@H]6O[C@H](CO)[C@H](O[C@@H]7O[C@H](CO)[C@@H](O)[C@H](O[C@@H]8OC[C@@H](O)[C@H](O)[C@H]8O)[C@H]7O[C@@H]7O[C@H](CO)[C@@H](O)[C@H](O[C@@H]8O[C@H](CO)[C@@H](O)[C@H](O)[C@H]8O)[C@H]7O)[C@H](O)[C@H]6O)[C@H](O)C[C@]5(C)[C@H]4CC[C@]3(C)[C@H]1[C@@H]2C | 32.5 µM (active) |  |
| C=CC(=O)OCC(C)C |  | 7.58% |
| C(=NC1CCCCC1)=NC1CCCCC1 | inactive |  |
| CC(=[OH+])/C=C(/C)[O-].CC(=[OH+])/C=C(\C)[O-].CC(=[OH+])/C=C(\C)[O-].[Fe] |  | 18% |
| O=C(O)C(F)(F)C(F)(F)C(F)(F)C(F)(F)C(F)(F)C(F)(F)C(F)(F)C(F)(F)C(F)(F)F |  | 7.1% |
| O=CC(Br)(Br)Br |  | 0.976% |
| Nc1ncn[nH]1 |  | 2.62% |
| CNNC |  | -6.6% |
| Cc1cc(C)c(C(=O)P(=O)(C(=O)c2c(C)cc(C)cc2C)c2ccccc2)c(C)c1 |  | 0.679% |
| CC(C)O.CC(C)O.OCCN(CCO)CCO.OCCN(CCO)CCO.[Ti] |  | 2.61% |
| CNC(=O)Oc1cccc2c1OC(C)(C)O2 | inactive |  |
| O=C(CCl)NCO |  | 4.02% |
| CCCCOCCOP(=O)(OCCOCCCC)OCCOCCCC | inactive |  |
| O=C(NCNC(=O)NC1C(=O)NC(=O)N1CO)NC1C(=O)NC(=O)N1CO (stereo not given) |  | -1.96% |
| CCN |  | 2.59% |
| CC1=C(C(=O)Nc2ccccc2)S(=O)(=O)CCO1 |  | 14.3% |
| N[C@@H](Cc1ccc(N(CCCl)CCCl)cc1)C(=O)O | inactive |  |
| CC(C)(c1ccc(O)c(-c2ccccc2)c1)c1ccc(O)c(-c2ccccc2)c1 | 61.1 µM (active) |  |
| CN(C)N=O | inactive |  |
